In the library only some 1% were active in any assay of this set; here they are far more common.
PriA SSB inh – K. pneumoniae PriA-SSBct interaction inhibition. AlphaScreen SSBct-PriA binding, biotinylated peptide. 430,000 tested, 0.6% active. inhibition, % at 33 µM; in the data active = inhibition mostly above about 37%, no sharp cut-off; inactive = mostly below about 20%
RN4220 kill – kills Staphylococcus aureus RN4220. S. aureus RN4220 growth, OD600, 16 h. 330,000 tested, 0.33% active. AID 1259311. inhibition, % (test concentration not listed); in the data active = inhibition above about 85%
Sa ugtP lethal – compounds lethal to S. aureus RN4220 ugtP deletion mutant; OD600 growth, 16 h; 330,000 tested, 0.54% active; growth inhibition, % (test concentration not listed); AID 1259309; in the data active = growth inhibition above about 68%
Mtb bLac sens – beta-lactam sensitization of Mtb H37Rv. M. tuberculosis H37Rv growth with meropenem, percent inhibition. inhibition, % at 25 µM. 330,000 tested, 0.27% active. AID 434955; call rule not given here;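 note: growth measured after seven days incubation then overnight dye step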
Mtb hypoxia inh – reduces hypoxia-regulated biosensor signal in M. tuberculosis | M. tuberculosis hypoxia-regulated fluorescent reporter, fluorescence | fluorescence inhibition, % (no concentration beside the values) | 300,000 tested, 0.1% active; in the data active = fluorescence inhibition mostly above about 23%, no sharp cut-off; inactive = mostly below about 17%
A number is an active result; – = inactive; · = no result given; + = active, no number; ! = not active in a repeat.

SMILES	PriA SSB inh	RN4220 kill	Sa ugtP lethal	Mtb bLac sens	Mtb hypoxia inh
CCOc1ccc(NC(=O)CSc2nccn2C)cc1	–	–	–	–	–
CCN(CC)CCC(c1ccc(N(C)C)cc1)c1c(OC)cc(OC)c2c(-c3ccccc3)cc(=O)oc12 (stereo not given)	87	–	–	–	–
Nc1onc2c1CCCC2	–	·	·	·	·
CN(CC(=O)Nc1nc2c(s1)CCCC2)c1nc2c(F)cccc2s1	–	·	·	·	·
CC(C)CC(=O)NC(=S)Nc1ccccc1C(F)(F)F	–	–	–	–	–
Cc1ccc(N=Nc2cc(C)ccc2N)cc1	93	–	–	–	–
Oc1c(Br)cc(C=Nc2ccc3nc(-c4ccccc4)[nH]c3c2)c(O)c1Br	–	·	·	–	·
Cc1ccc(S(=O)(=O)Nc2nc3ccc(S(C)(=O)=O)cc3s2)cc1	39.7	–	–	–	–
O=C(c1ccc(O)c(Br)c1)c1cc(Br)ccc1O	–	–	84	·	–
O=C(CCCn1nnnc1CN1CCOCC1)N1CCC(c2ccc(F)cc2)C1 (stereo not given)	39	–	–	–	–
COc1ccc2oc(C(=O)N3CCN(c4ncccn4)CC3)c(C)c2c1	–	–	–	–	–
COC(=O)c1ccc(C)c(-n2c(N)c(C(=O)NCc3ccco3)sc2=S)c1	–	·	·	·	·
COc1cc(OC)c2c(-c3ccccc3)cc(=O)oc2c1C(CC(=O)N1CCOCC1)c1ccc(N(C)C)cc1 (stereo not given)	42	–	–	–	–
COc1ccc(NC(=O)N2c3ccc(OC)cc3C(C)=CC2(C)C)cc1	54	–	–	–	–
COc1ccccc1OCC(=O)Nc1cc(C)nn1-c1nc2c(cnn2-c2cccc(C)c2C)c(=O)[nH]1	42	·	·	·	·
COc1ccc(CCn2c(NCc3ccco3)nc3c2c(=O)[nH]c(=O)n3C)cc1	–	–	–	–	·
Cc1ccc2c(Nc3ccc(OC(F)(F)F)cc3)c(C(=O)N3CCSCC3)cnc2n1	–	·	·	·	·
O=c1c2ccccc2nc(/C=C/c2ccccc2)n1-c1ccc(O)cc1	–	–	–	–	–
COc1ccc(C(=O)N2CCN=C2c2ccccc2)cc1OC	–	–	–	–	·
Cc1ccnc(Nc2cc(NCCNC(=O)COc3ccccc3)ncn2)c1	–	·	·	·	·
CS(=O)(=O)c1ccc(CCC(=O)Nc2ccc3c(c2)N(C(=O)C2CCCC2)CC3)cc1	–	·	·	·	·
CCOC(=O)C1CCN(c2c([N+](=O)[O-])c(C(Cl)Cl)nn2-c2ccccc2)CC1	–	–	–	–	–
Cc1cc2ccccc2n1CCNC(=O)Cc1ccccc1	44	–	–	–	–
O=S(=O)(Nc1cccnc1Cl)c1ccc(-c2ccccc2)cc1	–	89.2	–	–	–
O=C(CCNc1ccc(Cc2ccncc2)cc1)c1ccc([N+](=O)[O-])cc1	47	–	–	–	–
SMILES	PriA SSB inh	RN4220 kill	Sa ugtP lethal	Mtb bLac sens	Mtb hypoxia inh
O=C(Nc1ccccc1)c1ccccc1NS(=O)(=O)c1ccc(Cl)s1	–	87	92	–	–
CCOc1ccc(NC(=S)Nc2ccc(F)cc2)cc1	–	–	–	–	·
O=C(CCc1csc(NS(=O)(=O)c2ccccc2)n1)N1CCN(c2ncccn2)CC1	–	·	·	·	·
COc1ccc(NC(=O)c2csc(Nc3ccc(OC(F)F)cc3)n2)cc1OC	+	·	·	·	·
COc1ccc(OC)c(Nc2nc(CC(=O)O)cs2)c1	–	·	·	·	·
O=C(Nc1ccc([N+](=O)[O-])cc1)Nc1ccc2c3c(cccc13)CC2	38	·	·	·	·
CC(C)NC(=O)CSc1cccc2cccnc12	–	·	·	·	·
COc1cc(/C=C/C(=O)NCCn2c(C)cc3ccccc32)cc(OC)c1OC	48	–	–	–	–
COc1ccc(CCS(=O)(=O)NCCc2ccc(N3CCCC3)cc2)cc1	–	·	·	·	·
O=[N+]([O-])c1ccccc1NN=C1CC2CC=CC12 (stereo not given)	71	–	–	·	–
COc1ccc(C(CCN2CCN(c3ccccc3)CC2)c2c(OC)cc(OC)c3c(-c4ccccc4)cc(=O)oc23)cc1 (stereo not given)	–	–	–	–	–
O=C(Nc1nc(-c2ccccn2)cs1)c1ccco1	49	–	–	–	–
COc1nn(C)cc1C(=O)NCCn1ccc(-c2ccsc2)n1	–	·	·	·	·
COc1ccc(NC(=O)CN2CCN(c3nccn3-c3ccc(C)cc3)CC2)cc1OC	37	·	·	·	·
Cc1cc(C)cc(-n2ccnc2SCC(=O)Nc2ccc3c(c2)OCCO3)c1	44.9!	–	–	–	·
O=C(NCCN1CCN(C(=O)c2cc3ccccc3oc2=O)CC1)c1cc2ccccc2oc1=O	94.2	–	–	–	–
CN(CC(=O)NCCc1c[nH]c2ccccc12)c1nc2c(Cl)cccc2s1	–	·	·	·	·
O=[N+]([O-])c1ccc(-[n+]2nc(-c3ccccc3)nn2-c2ccc(I)cc2)cc1	155	·	·	·	·
COc1cc(C(=O)N2CCOC(c3ccccc3)C2)cc(OC)c1OC (stereo not given)	–	·	·	·	·
COc1ccccc1Nc1nnc(CC(=O)N2CCN(c3ccccc3)CC2)s1	–	·	·	·	·
COc1ccccc1NC(=O)c1sc(=S)n(-c2ccc(Cl)cc2)c1N	36.0	·	·	·	·
COc1cc(OC)cc(-c2sc3ccc(OC)cc3c2-c2ccc(O)cc2)c1	–	99	100	–	–
CS(=O)(=O)c1ccc(CC(=O)Nc2nnc(C3CCCO3)o2)cc1 (stereo not given)	61	·	·	·	·
O=[N+]([O-])c1cc(F)c(N2CCc3ccccc3C2)cc1N1CCOCC1	75.3	·	·	·	·
COc1cc(C)c(-c2nc(CN3C[C@@H]4C[C@H](C3)c3cccc(=O)n3C4)c(C)o2)cc1C	–	·	·	·	·
SMILES	PriA SSB inh	RN4220 kill	Sa ugtP lethal	Mtb bLac sens	Mtb hypoxia inh
Cc1ccc(/C=C2\C(=O)Nc3ccccc32)o1	–	–	100	–	–
O=C1C(=C(c2ccccc2)c2ccccc2)Nc2ccccc21	42.4	–	–	–	–
Cn1c(=O)oc2cc(S(=O)(=O)N3CCCC(C(=O)NCC4COc5ccccc5O4)C3)ccc21 (stereo not given)	104.2	–	–	–	–
COc1ccccc1CC(=O)N1CCN(c2ccc(-c3ccccn3)nn2)CC1	158.0	·	·	·	·
C=CCn1c(N)c(C(=O)Nc2ccccc2OC)sc1=S	–	–	–	–	–
CC1CCc2c(sc(NC(=O)c3ccn(C)n3)c2-c2nc3ccccc3s2)C1 (stereo not given)	–	·	·	·	·
O=C(NCc1ccccc1)c1ccc(-c2nc3ccccc3s2)s1	–	·	·	·	·
O=C(Nc1cccc2nsnc12)c1cc(N2CCCC2)ncn1	–	·	·	·	·
COc1cccc([C@@H]2NC(=O)CN(C)C2=O)c1	–	·	·	·	·
O=C(CS(=O)(=O)c1ccc(Cl)cc1)Nc1nc(-c2ccc3c(c2)OCCO3)cs1	–	·	·	·	·
COc1cc(/C=C/c2nc3ccccc3c(=O)n2-c2cccc(O)c2)ccc1O	–	99	99	–	–
COc1ccc(C)c2sc(=NC(=O)c3ccnn3C)n(C)c12	–	·	·	·	·
S=C1NC2(CCCCC2)Cc2ccccc21	44.1	–	–	–	–
Cc1ccc(Nc2nc(-c3ccccn3)cs2)cc1	109	·	·	·	·
O=C(c1ccc(F)cc1)c1ccccc1C(=O)N1CC(S(=O)(=O)c2ccc(F)cc2)C1	–	·	·	·	·
Clc1nssc1=Nc1ccc(Br)cc1	–	–	–	·	–
C=CC[n+]1c(C)csc1Nc1ccc(C)cc1	–	–	–	–	–
C=CC(=O)Nc1cccc(N(C)c2ccnc(Nc3ccc(N4CCN(C)CC4)cc3)n2)c1	57	·	·	·	·
Nc1c(O)ccc2cccnc12	–	·	·	·	·
COc1ccc(CCNc2oc(COc3ccc(Br)cc3)nc2C#N)cc1OC	–	–	–	–	·
Cc1ccc(-c2cc(COC(=O)[C@H]3CC(=O)N(c4ccc(C)cc4)C3)no2)cc1	–	·	·	·	·
O=C(NCCCN1CCOCC1)c1cc2ccccc2oc1=O	–	–	–	–	–
O=C(CSc1nc2ccccc2[nH]1)NN=C/C=C\c1ccccc1[N+](=O)[O-]	–	98	97	·	–
